This is an account of results in PubChem BioAssay (NCATS).

The structures appear in SMILES notation. Results filed as inconclusive are left out. Unmarked numbers belong to inactive results. Calls of active or inactive are those of the source. The call rests on the fitted dose curve; in most records, active means well fitted inhibition curve with a large enough effect; inconclusive means small, poorly fitted or top-dose-only effect; inactive means flat fitted curve, though single readings scatter.

Common to all, as to assay: qHTS profiling for inhibitors of Plasmodium falciparum proliferation (AID 504749); further: nearly all actives have a fitted effect of over 60% in size
Common to all, as to details: P. falciparum in erythrocytes, SYBR Green DNA, 72 h; series mostly up to 28.7 µM
(qHTS replaces the single test concentration by a dilution series.)

One test has as its system CP191. The essentials: (§1)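 Three-day growth assay of blood-stage parasites in erythrocytes (0.3% parasitemia, 2.5% hematocrit) at 37 C, 5% CO2, quantified by SYBR Green DNA staining after overnight detergent lysis.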
The next test deals with CP192. In outline: as §1
For another test, the system named is CP194. In outline: as §1
For another test, the system named is CP201. The essentials:
as §1

In the next test the test system is CP211. The essentials:
as §1

A further test has as its system CP217. The essentials:
as §1

Another test relates to CP237. In outline: as §1
The next test deals with CP238. The essentials:
as §1

In the next test the test system is CP247. The essentials:
as §1

For another test, the system named is CP250. The essentials: as §1
The test system of another test is CP252. The essentials:
as §1

For a further test, the system named is CP256. The essentials: as §1
Another test concerns CP260. In outline:
as §1

A further test relates to CP262. In outline: as §1
In a further test the test system is CP265. The essentials: as §1
The test system of a further test is CP266. The essentials:
as §1

A further test deals with CP268. The essentials: as §1
For another test, the system named is CP269. In outline:
as §1

In a further test the test system is CP215. In outline:
as §1
Potency means the concentration at half of the fitted maximal effect.

With `CCCC(C)(COC(N)=O)COC(N)=O`, the Potency entry in the test with CP191, in the test on CP192, in the test on CP194, with CP201, in the test with CP211 and in the test with CP217 was “inactive” in each case. For the same compound, the Potency result in the test on CP237, in the test with CP238, in the test with CP247, in the test on CP250, in the test with CP252 and in the test on CP256 was “inactive” in each case. Besides, the Potency entry with CP260, in the test with CP262, in the test on CP265, in the test with CP268 and in the test with CP269 was “inactive” in each case. The compound was called inactive in the test on CP266.
Consider `O=C1Nc2ccc(Cl)cc2C(c2ccccc2Cl)=NC1O` (centres undefined), for which the Potency result in the test on CP191, in the test with CP192, with CP194, with CP201, in the test on CP211 and in the test with CP217 was “inactive” in each case. The Potency result in the test on CP237, in the test with CP238, in the test on CP247, with CP250, in the test with CP252 and in the test with CP256 was “inactive” each time. The Potency entry with CP260, in the test with CP265, with CP268 and in the test with CP269 was “inactive” each time. In addition, in the test with CP266, the result was inactive.
Regarding `CN1CCC(O)(c2ccc(F)cc2)C(C(=O)c2ccc(F)cc2)C1` (centres undefined), the Potency result in the test with CP191, in the test with CP192, in the test on CP194, in the test on CP201, in the test on CP211 and with CP215 was “inactive” each time. Further, the Potency result with CP217, in the test with CP237, in the test with CP238, with CP247, in the test on CP250 and in the test with CP252 was “inactive” throughout. Besides, the Potency result in the test with CP256, with CP262, in the test with CP265, in the test on CP268 and in the test with CP269 was “inactive” each time. The compound was classed as inactive in the test with CP266.
In the case of `COC1CC(=C(c2cccs2)c2cccs2)C[N+](C)(C)C1` (centres undefined), the Potency in the test with CP191 was 5.01 µM (active); in the test on CP217, 6.31 µM (active); in the test with CP237, 11.2 µM (active); in the test with CP238, 6.31 µM (active); with CP247, 5.01 µM (active); in the test on CP250 it was 10 µM (active). For the same compound, the Potency in the test with CP252 was 4.47 µM (active); with CP256, 4.47 µM (active); in the test on CP260, 5.62 µM (active); with CP265, 4.47 µM (active); in the test with CP269 it was 10.7 µM (active).
In the case of `O=P1(N(CCCl)CCCl)NCCCO1` (centres undefined), the Potency result in the test on CP191, in the test with CP192, in the test with CP194, in the test on CP201, in the test with CP211 and in the test on CP215 was “inactive” in each case. Besides, the Potency entry in the test with CP217, with CP237, in the test with CP238, with CP247, with CP250 and with CP252 was “inactive” throughout. Further, the Potency result in the test on CP260, with CP262, with CP265, in the test with CP268 and in the test on CP269 was “inactive” throughout. The result with CP266 was inactive.
Turning to `CN1C(=O)C(O)N=C(c2ccccc2)c2cc(Cl)ccc21` (centres undefined), the Potency result in the test on CP191, with CP192, in the test on CP194, in the test on CP201, with CP211 and in the test on CP217 was “inactive” in each case. Moreover, the Potency result in the test on CP237, in the test on CP238, in the test on CP247, in the test with CP250, with CP252 and with CP256 was “inactive” each time. Moreover, the Potency entry in the test on CP260, in the test with CP262, in the test on CP265, with CP268 and in the test with CP269 was “inactive” in each case.
`CCCCCCCCCC(=O)O[C@H]1CC[C@H]2[C@@H]3CCC4=CC(=O)CC[C@@H]4[C@H]3CC[C@]12C`: the Potency entry in the test with CP191, in the test on CP192, with CP194, in the test on CP201, in the test with CP211 and in the test on CP215 was “inactive” each time. Moreover, the Potency entry in the test on CP217, in the test on CP237, with CP238, in the test with CP247, in the test on CP250 and in the test with CP252 was “inactive” throughout. Besides, the Potency entry with CP256, in the test on CP262, in the test on CP265, in the test on CP268 and in the test with CP269 was “inactive” each time. In addition, in the test with CP266, the result was inactive.
In the case of `CCOP(=S)(OCC)Oc1ccc2c(C)c(Cl)c(=O)oc2c1`, the Potency entry with CP192, in the test with CP247 and in the test on CP262 was “inactive” throughout.
For the compound `COc1ccc2c(c1)C13CCCC[C@@H]1C(C2)N(C)CC3` (some centres undefined), the Potency entry in the test with CP191, in the test with CP192, with CP201, with CP211, in the test with CP215 and in the test with CP217 was “inactive” throughout. In addition, the Potency result in the test with CP237, with CP238, with CP247, in the test with CP250, in the test with CP252 and in the test with CP262 was “inactive” each time. Further, the Potency in the test with CP260 is 11.2 µM (active). Besides, in the test on CP266, the compound was classed as inactive.
